Results taken from the supplement of paper PMC10849652.
About 7,900 targets were measured; listed, in parts, are those with a hit and a random draw of the rest. About 0.6% of all pairs of compound and target were hits.

compound: CCCS(=O)(=O)Nc1ccc(F)c(C(=O)c2c[nH]c3ncc(Cl)cc23)c1F; experiment: log2 fold change, soluble protein after heating vs DMSO (PISA); higher = thermal stabilisation; K562 cells, 10 uM, 30 min; active = over 0.2 and 3.5 SD of the protein, either way, in both replicates (recomputed)
Method in brief: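 K562 cells (2×10^6 cells/mL) were treated with 10 μM compound for 30 min, and aliquots were heated for 3 min over 48°C-58°C. Pooled aliquots were extracted in PBS with 0.5% NP-40 at 4°C, and the supernatant after 21,000xg for 90 min was measured by TMTpro 16plex LC-MS/MS with channel sums equalised. Reported thermal stability, relative to control samples and from duplicates, is a log2 fold change.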

Sequence of UniProt Q8TC12 (Q8TC12 whole entry, looked up): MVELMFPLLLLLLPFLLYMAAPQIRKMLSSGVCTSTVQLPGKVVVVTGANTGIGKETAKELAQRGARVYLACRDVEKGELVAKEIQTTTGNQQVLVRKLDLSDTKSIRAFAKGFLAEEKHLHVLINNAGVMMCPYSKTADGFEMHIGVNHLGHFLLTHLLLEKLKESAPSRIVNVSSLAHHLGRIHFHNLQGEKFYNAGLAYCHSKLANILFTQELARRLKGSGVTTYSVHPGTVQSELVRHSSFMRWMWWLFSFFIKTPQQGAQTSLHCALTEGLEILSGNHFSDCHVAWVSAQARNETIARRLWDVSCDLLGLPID
Sequence of UniProt Q96T23 (Q96T23 whole entry, looked up): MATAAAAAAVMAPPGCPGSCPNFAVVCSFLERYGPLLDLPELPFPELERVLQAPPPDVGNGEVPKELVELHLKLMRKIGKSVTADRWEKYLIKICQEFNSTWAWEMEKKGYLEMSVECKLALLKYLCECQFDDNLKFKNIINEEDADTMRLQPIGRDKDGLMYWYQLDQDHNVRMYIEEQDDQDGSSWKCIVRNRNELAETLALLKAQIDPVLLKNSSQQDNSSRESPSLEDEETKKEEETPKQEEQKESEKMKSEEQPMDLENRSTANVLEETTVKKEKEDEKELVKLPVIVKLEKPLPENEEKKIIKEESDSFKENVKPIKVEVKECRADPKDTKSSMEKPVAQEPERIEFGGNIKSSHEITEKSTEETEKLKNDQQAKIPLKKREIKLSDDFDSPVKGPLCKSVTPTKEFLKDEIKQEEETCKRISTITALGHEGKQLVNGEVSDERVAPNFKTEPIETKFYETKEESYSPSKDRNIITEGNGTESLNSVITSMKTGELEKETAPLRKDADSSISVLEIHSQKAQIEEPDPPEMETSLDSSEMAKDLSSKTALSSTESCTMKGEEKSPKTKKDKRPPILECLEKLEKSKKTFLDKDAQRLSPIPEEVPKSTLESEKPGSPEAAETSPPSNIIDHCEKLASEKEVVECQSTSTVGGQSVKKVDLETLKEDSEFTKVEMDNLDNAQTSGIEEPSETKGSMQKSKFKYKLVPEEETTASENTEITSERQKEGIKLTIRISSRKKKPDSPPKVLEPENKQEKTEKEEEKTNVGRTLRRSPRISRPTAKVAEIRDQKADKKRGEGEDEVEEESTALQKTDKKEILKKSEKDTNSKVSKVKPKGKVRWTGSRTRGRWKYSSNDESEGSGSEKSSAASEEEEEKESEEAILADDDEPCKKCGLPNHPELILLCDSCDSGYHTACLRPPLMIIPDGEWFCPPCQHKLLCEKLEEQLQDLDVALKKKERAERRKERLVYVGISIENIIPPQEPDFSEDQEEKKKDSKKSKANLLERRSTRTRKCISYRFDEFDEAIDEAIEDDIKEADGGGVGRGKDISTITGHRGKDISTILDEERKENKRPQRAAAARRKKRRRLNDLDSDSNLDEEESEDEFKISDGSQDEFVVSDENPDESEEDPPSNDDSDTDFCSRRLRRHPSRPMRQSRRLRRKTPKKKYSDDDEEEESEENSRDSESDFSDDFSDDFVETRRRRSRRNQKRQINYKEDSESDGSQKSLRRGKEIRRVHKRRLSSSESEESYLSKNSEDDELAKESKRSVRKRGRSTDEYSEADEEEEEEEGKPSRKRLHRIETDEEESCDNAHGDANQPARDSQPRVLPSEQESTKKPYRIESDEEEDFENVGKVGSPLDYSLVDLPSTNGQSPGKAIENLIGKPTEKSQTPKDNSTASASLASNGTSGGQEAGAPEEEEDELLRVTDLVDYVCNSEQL
Sequence of UniProt Q8WXD2 (Q8WXD2 whole entry, looked up): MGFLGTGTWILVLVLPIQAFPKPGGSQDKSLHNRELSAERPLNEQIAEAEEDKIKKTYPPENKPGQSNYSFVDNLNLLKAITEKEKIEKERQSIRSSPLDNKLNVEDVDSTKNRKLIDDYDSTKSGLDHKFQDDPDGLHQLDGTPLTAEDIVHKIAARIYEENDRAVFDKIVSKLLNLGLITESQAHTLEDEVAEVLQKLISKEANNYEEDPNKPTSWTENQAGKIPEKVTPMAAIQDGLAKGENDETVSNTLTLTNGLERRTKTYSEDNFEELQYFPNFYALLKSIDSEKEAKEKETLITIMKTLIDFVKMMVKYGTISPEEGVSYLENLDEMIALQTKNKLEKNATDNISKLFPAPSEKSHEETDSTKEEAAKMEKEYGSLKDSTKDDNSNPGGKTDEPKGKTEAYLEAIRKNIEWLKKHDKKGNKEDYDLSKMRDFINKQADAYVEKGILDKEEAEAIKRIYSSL
Sequence of UniProt Q8WWV3 (Q8WWV3 whole entry, looked up): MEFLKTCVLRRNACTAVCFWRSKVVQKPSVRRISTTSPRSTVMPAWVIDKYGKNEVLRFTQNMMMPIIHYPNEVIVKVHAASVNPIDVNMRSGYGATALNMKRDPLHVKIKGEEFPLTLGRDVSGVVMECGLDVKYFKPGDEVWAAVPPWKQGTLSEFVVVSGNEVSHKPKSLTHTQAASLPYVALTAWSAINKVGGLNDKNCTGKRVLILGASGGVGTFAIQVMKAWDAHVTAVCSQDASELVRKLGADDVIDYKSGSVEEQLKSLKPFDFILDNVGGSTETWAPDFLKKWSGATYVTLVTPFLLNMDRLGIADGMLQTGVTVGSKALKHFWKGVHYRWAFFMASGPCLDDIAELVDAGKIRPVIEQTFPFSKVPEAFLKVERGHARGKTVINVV
Sequence of UniProt O00560 (O00560 whole entry, looked up): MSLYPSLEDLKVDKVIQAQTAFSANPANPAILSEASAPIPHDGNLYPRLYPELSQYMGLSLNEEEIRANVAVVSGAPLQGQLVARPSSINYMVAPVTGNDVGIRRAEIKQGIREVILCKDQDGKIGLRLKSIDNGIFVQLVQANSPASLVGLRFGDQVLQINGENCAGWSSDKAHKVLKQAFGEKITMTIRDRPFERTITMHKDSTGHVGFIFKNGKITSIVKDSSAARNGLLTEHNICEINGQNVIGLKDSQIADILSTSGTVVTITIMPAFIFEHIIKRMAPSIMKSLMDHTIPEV
Sequence of UniProt Q06609 (Q06609 whole entry, looked up): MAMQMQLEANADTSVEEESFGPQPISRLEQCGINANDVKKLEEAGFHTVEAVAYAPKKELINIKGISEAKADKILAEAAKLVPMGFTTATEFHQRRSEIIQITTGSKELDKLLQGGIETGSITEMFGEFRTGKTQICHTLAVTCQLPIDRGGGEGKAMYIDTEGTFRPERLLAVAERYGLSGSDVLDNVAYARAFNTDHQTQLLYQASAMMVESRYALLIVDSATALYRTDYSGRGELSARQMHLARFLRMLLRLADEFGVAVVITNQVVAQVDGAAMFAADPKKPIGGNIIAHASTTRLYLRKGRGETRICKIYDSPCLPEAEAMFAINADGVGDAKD
Sequence of UniProt Q92878 (Q92878 whole entry, looked up): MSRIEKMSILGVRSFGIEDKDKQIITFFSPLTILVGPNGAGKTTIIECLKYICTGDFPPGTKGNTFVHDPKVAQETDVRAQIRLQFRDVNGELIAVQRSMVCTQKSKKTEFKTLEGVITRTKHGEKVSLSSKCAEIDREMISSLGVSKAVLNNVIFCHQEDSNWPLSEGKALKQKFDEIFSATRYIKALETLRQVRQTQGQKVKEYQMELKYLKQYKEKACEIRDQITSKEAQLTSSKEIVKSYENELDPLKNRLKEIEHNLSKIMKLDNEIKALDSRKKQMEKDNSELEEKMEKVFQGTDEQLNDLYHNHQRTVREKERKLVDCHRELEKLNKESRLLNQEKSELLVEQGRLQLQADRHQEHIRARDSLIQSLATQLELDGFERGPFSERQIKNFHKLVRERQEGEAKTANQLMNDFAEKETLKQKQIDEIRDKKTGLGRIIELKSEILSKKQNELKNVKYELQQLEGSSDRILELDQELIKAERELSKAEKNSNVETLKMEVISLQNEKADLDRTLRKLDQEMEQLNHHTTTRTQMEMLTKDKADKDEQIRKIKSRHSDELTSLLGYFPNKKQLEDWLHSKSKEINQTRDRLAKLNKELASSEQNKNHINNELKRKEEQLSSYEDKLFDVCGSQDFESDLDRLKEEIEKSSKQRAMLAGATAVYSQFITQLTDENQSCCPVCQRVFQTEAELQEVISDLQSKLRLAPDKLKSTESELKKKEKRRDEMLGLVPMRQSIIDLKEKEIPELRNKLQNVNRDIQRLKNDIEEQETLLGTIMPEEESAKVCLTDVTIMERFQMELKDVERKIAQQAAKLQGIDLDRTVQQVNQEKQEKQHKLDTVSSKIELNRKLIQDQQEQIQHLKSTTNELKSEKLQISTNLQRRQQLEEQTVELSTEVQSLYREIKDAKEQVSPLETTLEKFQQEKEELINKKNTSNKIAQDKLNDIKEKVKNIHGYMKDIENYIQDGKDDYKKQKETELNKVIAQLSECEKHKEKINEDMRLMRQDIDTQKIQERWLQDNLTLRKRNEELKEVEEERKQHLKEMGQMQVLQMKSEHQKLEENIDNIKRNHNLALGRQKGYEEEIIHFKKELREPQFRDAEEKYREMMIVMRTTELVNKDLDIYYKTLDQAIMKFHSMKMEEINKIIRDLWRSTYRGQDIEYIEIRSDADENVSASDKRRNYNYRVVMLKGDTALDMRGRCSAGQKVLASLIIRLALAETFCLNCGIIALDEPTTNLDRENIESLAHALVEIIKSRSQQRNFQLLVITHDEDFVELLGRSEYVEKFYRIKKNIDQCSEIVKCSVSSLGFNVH
Sequence of UniProt Q8TBN0 (Q8TBN0 whole entry, looked up): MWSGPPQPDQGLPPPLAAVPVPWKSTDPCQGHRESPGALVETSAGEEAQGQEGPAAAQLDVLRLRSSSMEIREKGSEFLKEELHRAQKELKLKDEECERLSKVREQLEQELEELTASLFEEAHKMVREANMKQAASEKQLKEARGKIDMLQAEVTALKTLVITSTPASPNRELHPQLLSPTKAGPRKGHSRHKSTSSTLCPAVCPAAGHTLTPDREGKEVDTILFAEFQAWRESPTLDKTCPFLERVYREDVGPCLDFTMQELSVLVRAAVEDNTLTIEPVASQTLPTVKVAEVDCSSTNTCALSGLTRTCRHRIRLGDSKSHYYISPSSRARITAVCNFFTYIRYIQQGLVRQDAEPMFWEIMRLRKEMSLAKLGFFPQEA

Question: How did the log2 fold change turn out when ROCK2 (UniProt O75116) was run?
Answer: -0.005 (inactive)

Question: How did the log2 fold change turn out when SCCPDH (UniProt Q8NBX0) was run?
Answer: -0.123 (inactive)

Question: How did the log2 fold change turn out when RB1 (UniProt P06400) was run?
Answer: -0.008 (inactive)

Question: For RAB3IL1 (UniProt Q8TBN0), which log2 fold change is on record?
Answer: 0.062 (inactive)

Question: With SDCBP (UniProt O00560) as the target, how does the log2 fold change read?
Answer: 0.041 (inactive)

Question: With RTN4IP1 (UniProt Q8WWV3) as the target, how does the log2 fold change read?
Answer: -0.041 (inactive)

Question: For SGPL1 (UniProt O95470), which log2 fold change is on record?
Answer: -0.036 (inactive)

Question: For RPS14 (UniProt P62263), which log2 fold change is on record?
Answer: -0.038 (inactive)

Question: Which log2 fold change does the source give for RAD51 (UniProt Q06609) here?
Answer: -0.048 (inactive)

Question: Which log2 fold change does the source give for SH3GLB2 (UniProt Q9NR46) here?
Answer: 0.058 (inactive)

Question: How did the log2 fold change turn out when RPS5 (UniProt P46782) was run?
Answer: -0.066 (inactive)

Question: RAD50 isoform 2 (UniProt Q92878) was tested. Which log2 fold change did it give?
Answer: 0.038 (inactive)

Question: Which log2 fold change does the source give for RPS13 (UniProt P62277) here?
Answer: -0.09 (inactive)

Question: For RHOA (UniProt P61586), which log2 fold change is on record?
Answer: 0.074 (inactive)

Question: SLC12A9 (UniProt Q9BXP2) was tested. Which log2 fold change did it give?
Answer: -0.012 (inactive)

Question: For SCG3 (UniProt Q8WXD2), which log2 fold change is on record?
Answer: -0.041 (inactive)

Question: For RSF1 (UniProt Q96T23), which log2 fold change is on record?
Answer: 0.052 (inactive)

Question: How did the log2 fold change turn out when RPS3 (UniProt P23396) was run?
Answer: -0.102 (inactive)

Question: With RPS6KA1 isoform 2 (UniProt Q15418) as the target, how does the log2 fold change read?
Answer: 0.046 (inactive)

Question: For RRAGC (UniProt Q9HB90), which log2 fold change is on record?
Answer: 0.047 (inactive)

Question: With SERINC3 (UniProt Q13530) as the target, how does the log2 fold change read?
Answer: 0.002 (inactive)

Question: With RBM25 (UniProt P49756) as the target, how does the log2 fold change read?
Answer: 0 (inactive)

Question: Which log2 fold change does the source give for SKP1 (UniProt P63208) here?
Answer: 0.008 (inactive)

Question: RARS (UniProt P54136) was tested. Which log2 fold change did it give?
Answer: 0.058 (inactive)

Question: For RDH11 (UniProt Q8TC12), which log2 fold change is on record?
Answer: 0.035 (inactive)

Question: How did the log2 fold change turn out when RPS15 (UniProt P62841) was run?
Answer: -0.175 (inactive)

Question: How did the log2 fold change turn out when RPS18 (UniProt P62269) was run?
Answer: -0.04 (inactive)

Question: With RETSAT (UniProt Q6NUM9) as the target, how does the log2 fold change read?
Answer: -0.077 (inactive)

Question: For RMC1 (UniProt Q96DM3), which log2 fold change is on record?
Answer: 0.031 (inactive)

Question: How did the log2 fold change turn out when SAAL1 (UniProt Q96ER3) was run?
Answer: 0.035 (inactive)

Question: With RPA1 (UniProt P27694) as the target, how does the log2 fold change read?
Answer: 0.125 (inactive)

Question: For RAC1 (UniProt P63000), which log2 fold change is on record?
Answer: -0.008 (inactive)

Question: For SDHC (UniProt Q99643), which log2 fold change is on record?
Answer: 0.038 (inactive)

Question: SERPINA7 (UniProt P05543) was tested. Which log2 fold change did it give?
Answer: -0.271 (inactive)
